Shown is part of a subset that was picked to be rich in hits.
nsP2pro inh = blocks chikungunya virus nsP2 protease peptide cleavage. Q8JUX6. FRET peptide cleavage, nsP2pro, fluorescence 1 h. Potency, µM (highest dose often 24.9 µM), without a hit: top-dose activity change, negative = inhibition, actives largely listed as inhibitors. actives 1.1% (n = 31,000). AID 1964107; also: nearly all actives have a fitted effect of over 60% in size
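FRET cleavage of 2.5 uM peptide 2 by 150 nM CHIKV protease domain at pH 8.0 (Tris, Tween 20). Compounds at 7 concentrations (up to 25 uM) preincubated 15 min. Fluorescence read after 1 h at room temperature.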
CHIKV nsP2 cell = inhibits CHIKV nsP2 protease in cells | shares compounds with nsP2pro inh | AID 1964100 | Potency, µM (top dose mostly 51.1 µM), without a hit: at the top dose activity change, negative = inhibition, most hits filed as inhibitors | actives 10% (n = 450) | cell-based CHIKV nsP2 protease reporter assay; also: nearly all actives have a fitted effect of over 70% in size
CHIKV NSP2 FL = inhibits full-length CHIKV NSP2 enzyme; AID 1964101; actives 39% (n = 410); Potency, µM (series often up to 50.7 µM), without a hit: at the highest dose activity change, negative = inhibition, most hits filed as inhibitors; Full-length CHIKV NSP2 protease enzymatic counterscreen; shares compounds with nsP2pro inh; also: nearly all actives have a fitted effect of over 65% in size
Furin counter = human furin inhibition, counterscreen for nsP2pro inhibitors | shares compounds with nsP2pro inh | Recombinant human furin enzymatic counterscreen, fluorogenic substrate | Potency, µM (titrated, usually from 50.6 µM), for the others: at the top dose activity change, negative = inhibition, usual class: inhibitors | actives 6% (n = 410)
NS23 peptide cs = selectivity test for CHIKV nsP2 protease inhibitors: endogenous NS2/3 peptide; AID 1964103; Potency, µM (series often up to 51 µM), for the others: at the top dose activity change, negative = inhibition, hits mostly inhibitors; actives 34% (n = 410); Purified CHIKV nsP2 protease, endogenous NS2/3 peptide cleavage; shares compounds with nsP2pro inh; also: nearly all actives have a fitted effect of over 55% in size
Papain counter = papain protease inhibition, counterscreen for nsP2pro inhibitors. Potency, µM (top dose mostly 51 µM), without a hit: at the highest dose activity change, negative = inhibition, hits mostly inhibitors. AID 1964104. purified papain protease activity, enzymatic inhibition. shares compounds with nsP2pro inh. actives 5% (n = 410)
nsP2pro confirm = confirmation of CHIKV nsP2 protease inhibitors | actives 43% (n = 410) | shares compounds with nsP2pro inh | AID 1964105 | Potency, µM (series often up to 25.5 µM), without a hit: top-dose activity change, negative = inhibition, most hits filed as inhibitors | CHIKV nsP2 protease enzymatic activity, qHTS; also: nearly all actives have a fitted effect of over 75% in size
HCV NS3 4A cs = selectivity counter-screen for CHIKV nsP2 protease inhibitors: HCV NS3/4A. shares compounds with nsP2pro inh. HCV NS3/4A protease biochemical counterscreen. Potency, µM (titrated, usually from 50.9 µM), usual class: inhibitors. actives 20% (n = 410). AID 1964106; also: nearly all actives have a fitted effect of over 55% in size
Starred values were filed as active, the others as inactive; i = inactive; ? = inconclusive; [ ] = another dose, or the depositor's remark. Calls follow the shape of the full dose curve. % is scaled to controls: 0 for no effect and ±100 for the full control effect; potency is read from the fitted curve at half-maximal effect.

SMILES	nsP2pro inh	others
OC(CCN1CCCCC1)(c1ccccc1)C1CCCC1 (centres undefined)	-6%
COc1cccc(CNc2ccc(S(=O)(=O)Nc3ncccn3)cc2)c1O	i
Cc1ccccc1CN1CCc2nc(N3CCN(c4ncccn4)CC3)ncc2C1	52%
CC(=O)OC1C[C@]2(C)C(O)CC(C)=C[C@H](OC(=O)c3ccc(O)cc3)C2[C@]1(O)C(C)C (some centres undefined)	-3%[10 µM]
COc1ccc(NC(=O)C(OC(=O)CNC(=O)c2ccccc2)c2ccccc2)c(C)c1 (centres undefined)	-4%
CC(Nc1nc(-c2ccccc2C(F)(F)F)nc2ccccc12)c1ccc(-c2ccncc2)cc1 (centres undefined)	0%
COc1ccc(CNc2ccc(-c3nc4ccccc4[nH]3)cc2)cc1OC	-1%
NS(=O)(=O)c1ccc(NC(=O)Nc2ccc(F)cc2)cc1	7%
CCOC(=O)Cn1cccc1-c1nc(-c2ccc(OC)cc2)c(-c2ccc(OC)cc2)s1	6.2µM*	CHIKV nsP2 cell=-5%;CHIKV NSP2 FL=?;Furin counter=-10%;NS23 peptide cs=-3%;Papain counter=7%;nsP2pro confirm=10%;HCV NS3 4A cs=i
Cn1ccnc1C(=O)N1CCC(Cc2ccc(CCC(=O)N3CCCC3)cc2)CC1	i
COc1cccc(CN2CCC(Oc3ccccc3-c3nc(-c4ccncc4)no3)C2)c1 (centres undefined)	i
CCCOc1ccc(C(=O)N(Cc2ccc(Cl)cc2)Cc2ccco2)cc1	-14%
CNc1nc2c(s1)C(c1ccccc1F)CC(=O)N2 (centres undefined)	1.6µM*	CHIKV nsP2 cell=8%;CHIKV NSP2 FL=3.3µM*;Furin counter=-9%;NS23 peptide cs=4.6µM*;Papain counter=14%;nsP2pro confirm=2.8µM*;HCV NS3 4A cs=?
OCC1OC(Oc2cc(O)c3c(c2)OC(c2ccc(O)cc2)C(O)C3)C(O)C1O (centres undefined)	-4%[10 µM]
CNC[C@H](O)c1cccc(O)c1	2%
O=C(NCc1ccccc1)c1cnc2n1CCN(Cc1ccccc1)CC2	i
C=C1C(=O)OC2/C=C(\COC(C)=O)CC/C=C(\C=O)CC(OC(=O)C(C)CC)C12 (centres undefined)	-3%[10 µM]
Cn1cc(-c2cnc(Nc3ccc(F)c(Cl)c3)c3c2CCO3)cn1	8.9µM*
CC/C(=C(/c1ccc(O)cc1)c1ccc(OCCNC)cc1)c1ccccc1	65%
Cc1ccc(CNc2ncnc3ccc(-c4ccc(CO)o4)cc23)o1	?	CHIKV nsP2 cell=14%;CHIKV NSP2 FL=18%;Furin counter=-11%;NS23 peptide cs=i;Papain counter=46%;nsP2pro confirm=8%;HCV NS3 4A cs=i
CCOc1ccc(CCNC(=O)c2ccccn2)cc1OCC	0%
CCc1ccc(NC(=O)c2[nH]c(C)c(C(C)=O)c2C)cc1S(=O)(=O)Nc1ccc(C#N)cc1	i
CC(C)(C)OC(=O)N1CCN(c2ccc(NCc3ccc(-c4cc(C(F)(F)F)cc(C(F)(F)F)c4)o3)cc2)CC1	2%
CC1=C(C(=O)OCC2CCCCC2)C(c2ccccc2F)CC(=O)N1 (centres undefined)	-8%
C[N+]1([O-])[C@H]2CC(OC(=O)C(CO)c3ccccc3)C[C@H]1[C@H]1O[C@H]12 (some centres undefined)	27%
SMILES	nsP2pro inh	others
CC(=O)O[C@]1(C(C)=O)CC[C@H]2[C@@H]3CCC4=CC(=O)CCC4=C3[C@@H](c3ccc(N(C)C)cc3)C[C@@]21C	-10%
CC(=O)N[C@@H](CC(=O)O)C(=O)N[C@@H](CCC(=O)O)C(=O)N[C@H](C(=O)N[C@@H](CC(=O)O)C(=O)Nc1ccc2c(C)cc(=O)oc2c1)C(C)C	7%
Cc1ccc2oc(NC3=NC(c4[nH]ncc4Cl)C4=C(CCCC4=O)N3)nc2c1 (centres undefined)	i
CC(=O)c1cccc(NC(=O)OC[C@H]2C[C@@H]3CCN2C[C@@H]3c2cc(C3CCCC3)nc(C)n2)c1	i
COCCNc1ccc(NC(=O)c2cccs2)cn1	-12%
O=C1CCCC2=C1C(c1[nH]ncc1Cl)NC(=NCc1nccs1)N2 (centres undefined)	2%
O=S1(=O)CC(COCc2ccccc2)CN1c1ccccc1 (centres undefined)	0%
Cc1ccc(NC(=O)c2cnn3c(C)cc(C)nc23)cc1	-1%
CC(C)c1nnc(C2CN(C(=O)Cc3ccccc3Cl)CC23CCOCC3)o1 (centres undefined)	i
CC1=CC2/C=C(\C)CCC(O)C(O)/C=C/C(=O)OC23C(=O)NC(CC(C)C)C3C1C (centres undefined)	-14%[10 µM]
CC1CC(=O)[C@]2(O)C(C(=O)OCCc3ccc(O)c(O)c3)=CO[C@@H](O[C@@H]3O[C@H](CO)[C@@H](O)[C@H](O)[C@H]3O)[C@H]12 (some centres undefined)	3.8µM*	CHIKV nsP2 cell=-6%[17.6 µM];CHIKV NSP2 FL=10%[17.3 µM];Furin counter=-7%[17.3 µM];NS23 peptide cs=-15%[17.2 µM];Papain counter=-1%[17.2 µM];nsP2pro confirm=?;HCV NS3 4A cs=4µM*
CN1CCN(C2=Nc3ccccc3Nc3ccc(O)cc32)CC1	-12%
CC(=O)OC[C@@]12C(=O)C[C@@H](C)[C@]3(C[C@@H](c4ccoc4)OC3=O)[C@H]1CC[C@H](OC(C)=O)[C@]21CO1	-20%[10 µM]
Cn1cc(C(=O)N2CCc3[nH]cnc3C2C2CCN(C(=O)C3CCOCC3)CC2)cn1 (centres undefined)	?	CHIKV nsP2 cell=-2%;CHIKV NSP2 FL=6.5µM*;Furin counter=-7%;NS23 peptide cs=?;Papain counter=-2%;nsP2pro confirm=?;HCV NS3 4A cs=9.2µM*
O=C(N1CCOCC1)N1CCN(c2ccc(Cl)cc2)CC1	-1%
Cc1ccsc1CN(C)c1ncnc2ccc(-c3oc(-c4ccccc4)nc3C)cc12	i
Cc1cccc(NC(=O)CSc2cc(C)c3ccccc3n2)c1	-16%
COC(=O)CCC(NC(=O)C(CC(=O)OC)NC(=O)OCc1ccccc1)C(=O)NC(C(=O)NC(CC(=O)OC)C(=O)CF)C(C)C (centres undefined)	-11%
C=CCSc1nnc(-c2cccc3ccccc23)o1	2%
